In PubChem BioAssay (NCATS):
Results filed as inconclusive are left out. The source made the active and inactive calls. Calls follow the shape of the dose curve; as a rule, active = well fitted cell-killing curve with a large enough effect; inconclusive = small, poorly fitted or top-dose-only effect; inactive = flat fitted curve, though single readings scatter.

Experiment: Cell Viability - Renal Proximal Tubule (AID 545); also: nearly all actives have a fitted effect of over 40% in size
Conditions: renal proximal tubule cells viability; series mostly up to 91.7 µM
From the text: NIH Chemical Genomics Center [NCGC]
NIH Molecular Libraries Screening Centers Network [MLSCN]
National Institutes of Environmental Health Sciences [NIEHS]
National Toxicology Program [NTP]
We have developed a 1536-well cell-based assay for quantitative high throughput screening (qHTS) against a number of cell lines to determine in vitro cytotoxicity of small molecules. This particular assay uses the renal proximal tubule cells which are derived from normal kidney cells freshly isolated from rat.
NCGC Assay Protocol Summary:
The CellTiter-Glo luminescent cell viability assay (Promega) is a homogeneous method to measure the number of viable cells in culture. The end point readout of this assay is based on quantitation of intracellular ATP, an indicator of metabolic activity, using the luciferase reaction. Luciferase catalyzes the oxidation of beetle Luciferin to oxyluciferin and light in the presence of ATP. The luminescent signal is proportional to amount of ATP present.
Using the CellTiter-Glo luminescent cell viability assay, the amount of cellular ATP was measured in the renal proximal tubule cells with complete culture medium following compound treatment for 40 hours. The assay was performed in opaque white Kalypsys 1536-well plates. In the screen, tamoxifen and doxorubicin were used as positive controls. Library compounds were measured for their ability to cause acute toxicity in the cell line, as reflected by a decrease in intracellular ATP levels, in a concentration-dependent manner. […] AC50 values were determined from concentration-response data modeled with the standard Hill equation.
qHTS protocol for CellTiter Glo renal proximal tubule cell assay
[Step] [Parameter] [Value] [Description]
1. Reagent; 5 uL; 1000 renal proximal tubule cells/well
2. Time; 5 hr; 37 °C incubation
4. Controls; 23 nL; Tamoxifen 0.34 uM to 100 uM & Doxorubicin 0.02 nM to 100 uM
5. Time; 40 hr; 37 °C incubation
6. Reagent; 5 uL; CellTiter Glo reagent
7. Time; 20 min; Room Temperature
8. Detection; Luminescence; Viewlux plate reader
Keywords: cell viability, cytotoxicity, renal proximal tubule cells, luminescence, NTPHTS, NTPHTS_NCGC, NIEHS, EPA, DSSTox, MLSMR, MLSCN, NIH Roadmap, qHTS, NCGC

Compound | outcome
c1ccc(C2CO2)cc1 (stereo not given) | inactive
Nc1ccc(Cl)c(Cl)c1 | inactive
CC(Cl)CCl (stereo not given) | inactive
O=S(=O)(Cl)c1ccccc1 | inactive
C/C=C/C=O | inactive
CN(C)C(=O)Nc1cccc(C(F)(F)F)c1 | inactive
Cc1cc(Cl)ccc1O | inactive
c1ccc(OCC2CO2)cc1 (stereo not given) | inactive
Clc1ccc(Cl)c(Cl)c1 | inactive
BrCCc1ccccc1 | inactive
Clc1cc(Cl)c(Cl)c(Cl)c1 | inactive
CN(C)c1ccccc1 | inactive
C=C(Cl)CCl | inactive
OCCBr | inactive
Nc1cc(Cl)cc(Cl)c1 | inactive
O=C(O)C(Br)CBr (stereo not given) | inactive
CC(C)CON=O | inactive
ClP(Cl)(Cl)(Cl)Cl | inactive
N#C/C(N)=C(/N)C#N | inactive
ClCCOCCCl | inactive

Compound | outcome
Cc1cc(C)cc(OP(=O)(Oc2cc(C)cc(C)c2)Oc2cc(C)cc(C)c2)c1 | inactive
CCSC(=O)N1CCCCCC1 | inactive
CC(=O)CCC(C)=O | inactive
Nn1cnnc1 | inactive
CCOP(=O)(OCC)OCC | inactive
O=C(Cl)c1ccccc1F | inactive
Cc1coc2c1CCC(C)C2 (stereo not given) | inactive
CC(C)Br | inactive
OCCCCO | inactive
Nc1cc(Cl)ccc1Cl | inactive
CCC#N | inactive
Nc1ccccc1-c1ccccc1 | inactive
COC(=O)c1ccccc1N | inactive
COC(=O)Nc1cccc(OC(=O)Nc2cccc(C)c2)c1 | inactive
CCCCC(CC)COC(=O)c1ccc(C(=O)OCC(CC)CCCC)c(C(=O)OCC(CC)CCCC)c1 (stereo not given) | inactive
COc1cc(-c2ccc(N)c(OC)c2)ccc1N | inactive
Cl/C=C/Cl | inactive
Clc1ccc(C(c2ccccc2Cl)C(Cl)(Cl)Cl)cc1 (stereo not given) | inactive
Clc1cccc(Cl)c1Cl | inactive
CC(Cl)(Cl)Cl | inactive
